Data: ChEMBL document CHEMBL1961873, “Compounds: GSK PKIS; Assays: Nanosyn kinase panel” (2012)
“And” between values parts separate entries of the source, which are not always exact repeats. Equal entries are not always repeated.

Columns and labels:
[1] = target: RAC-alpha serine/threonine-protein kinase (Homo sapiens) (UniProt P31749); details: at 0.1 µM
[2] = target: RAC-alpha serine/threonine-protein kinase (Homo sapiens) (UniProt P31749); details: at 1 µM
[3] = target: RAC-beta serine/threonine-protein kinase (Homo sapiens) (UniProt P31751); details: at 0.1 µM
[4] = target: RAC-beta serine/threonine-protein kinase (Homo sapiens) (UniProt P31751); details: at 1 µM
[5] = target: RAC-gamma serine/threonine-protein kinase (Homo sapiens) (UniProt Q9Y243); details: at 0.1 µM
[6] = target: RAC-gamma serine/threonine-protein kinase (Homo sapiens) (UniProt Q9Y243); details: at 1 µM
[7] = target: G protein-coupled receptor kinase 6 (Homo sapiens) (UniProt P43250); details: at 0.1 µM
[8] = target: G protein-coupled receptor kinase 6 (Homo sapiens) (UniProt P43250); details: at 1 µM
[9] = target: T1, Rhodopsin kinase GRK7 (Homo sapiens) (UniProt Q8WTQ7); details: at 0.1 µM
T1 sequence (whole entry): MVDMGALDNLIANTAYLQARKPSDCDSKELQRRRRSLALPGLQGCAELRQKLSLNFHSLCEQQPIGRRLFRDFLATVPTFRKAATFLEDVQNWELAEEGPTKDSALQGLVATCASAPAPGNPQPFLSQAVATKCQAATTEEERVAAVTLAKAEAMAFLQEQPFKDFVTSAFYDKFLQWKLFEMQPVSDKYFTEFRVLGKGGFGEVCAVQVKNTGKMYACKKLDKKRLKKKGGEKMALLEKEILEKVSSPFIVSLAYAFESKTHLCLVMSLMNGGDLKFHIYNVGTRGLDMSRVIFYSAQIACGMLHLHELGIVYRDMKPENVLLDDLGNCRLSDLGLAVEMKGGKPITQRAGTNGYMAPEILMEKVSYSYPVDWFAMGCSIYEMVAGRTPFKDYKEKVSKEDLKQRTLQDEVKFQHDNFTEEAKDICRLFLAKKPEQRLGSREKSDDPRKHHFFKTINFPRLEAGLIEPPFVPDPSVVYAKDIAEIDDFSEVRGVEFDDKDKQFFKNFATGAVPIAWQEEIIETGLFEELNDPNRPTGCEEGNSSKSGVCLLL

[10] = target: T1, Rhodopsin kinase GRK7 (Homo sapiens); details: at 1 µM
[11] = target: Serine/threonine-protein kinase MRCK alpha (Homo sapiens) (UniProt Q5VT25); details: at 0.1 µM
[12] = target: Serine/threonine-protein kinase MRCK alpha (Homo sapiens) (UniProt Q5VT25); details: at 1 µM
[13] = target: Serine/threonine-protein kinase MRCK beta (Homo sapiens) (UniProt Q9Y5S2); details: at 0.1 µM
[14] = target: Serine/threonine-protein kinase MRCK beta (Homo sapiens) (UniProt Q9Y5S2); details: at 1 µM
[15] = target: Ribosomal protein S6 kinase alpha-5 (Homo sapiens) (UniProt O75582); details: at 0.1 µM
[16] = target: Ribosomal protein S6 kinase alpha-5 (Homo sapiens) (UniProt O75582); details: at 1 µM
[17] = target: Ribosomal protein S6 kinase alpha-4 (Homo sapiens) (UniProt O75676); details: at 0.1 µM
[18] = target: Ribosomal protein S6 kinase alpha-4 (Homo sapiens) (UniProt O75676); details: at 1 µM
[19] = target: Ribosomal protein S6 kinase beta-1 (Homo sapiens) (UniProt P23443); details: at 0.1 µM
[20] = target: Ribosomal protein S6 kinase beta-1 (Homo sapiens) (UniProt P23443); details: at 1 µM

Sequence of RAC-alpha serine/threonine-protein kinase (Homo sapiens) (P31749 whole entry): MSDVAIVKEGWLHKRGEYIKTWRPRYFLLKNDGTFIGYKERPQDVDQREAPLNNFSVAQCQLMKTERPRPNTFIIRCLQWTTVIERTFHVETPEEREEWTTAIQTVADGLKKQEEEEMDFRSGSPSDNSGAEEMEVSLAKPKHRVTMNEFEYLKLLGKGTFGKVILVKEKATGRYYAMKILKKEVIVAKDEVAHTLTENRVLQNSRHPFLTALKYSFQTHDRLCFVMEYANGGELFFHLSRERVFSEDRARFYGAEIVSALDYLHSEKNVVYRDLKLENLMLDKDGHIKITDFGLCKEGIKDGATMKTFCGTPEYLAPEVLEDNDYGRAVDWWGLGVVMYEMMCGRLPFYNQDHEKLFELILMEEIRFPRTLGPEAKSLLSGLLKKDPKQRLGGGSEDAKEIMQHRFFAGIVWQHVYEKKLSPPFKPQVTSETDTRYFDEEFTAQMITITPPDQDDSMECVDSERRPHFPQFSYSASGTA
Sequence of G protein-coupled receptor kinase 6 (Homo sapiens) (P43250 whole entry, looked up): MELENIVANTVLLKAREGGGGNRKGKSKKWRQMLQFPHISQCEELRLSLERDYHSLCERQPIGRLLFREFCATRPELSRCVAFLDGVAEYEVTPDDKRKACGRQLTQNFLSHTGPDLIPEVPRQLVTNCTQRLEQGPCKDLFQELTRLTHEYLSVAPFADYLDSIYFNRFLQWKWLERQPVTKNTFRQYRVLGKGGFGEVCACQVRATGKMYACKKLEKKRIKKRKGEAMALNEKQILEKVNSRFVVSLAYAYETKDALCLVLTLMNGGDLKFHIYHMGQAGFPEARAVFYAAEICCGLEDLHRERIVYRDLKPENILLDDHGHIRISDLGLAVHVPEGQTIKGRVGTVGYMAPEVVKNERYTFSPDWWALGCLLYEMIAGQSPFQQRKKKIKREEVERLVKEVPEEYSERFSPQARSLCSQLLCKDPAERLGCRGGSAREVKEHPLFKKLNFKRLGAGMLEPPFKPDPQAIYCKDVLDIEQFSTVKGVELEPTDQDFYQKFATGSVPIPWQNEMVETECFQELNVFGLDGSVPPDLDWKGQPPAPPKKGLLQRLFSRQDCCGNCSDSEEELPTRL
Sequence of Serine/threonine-protein kinase MRCK alpha (Homo sapiens) (Q5VT25 whole entry): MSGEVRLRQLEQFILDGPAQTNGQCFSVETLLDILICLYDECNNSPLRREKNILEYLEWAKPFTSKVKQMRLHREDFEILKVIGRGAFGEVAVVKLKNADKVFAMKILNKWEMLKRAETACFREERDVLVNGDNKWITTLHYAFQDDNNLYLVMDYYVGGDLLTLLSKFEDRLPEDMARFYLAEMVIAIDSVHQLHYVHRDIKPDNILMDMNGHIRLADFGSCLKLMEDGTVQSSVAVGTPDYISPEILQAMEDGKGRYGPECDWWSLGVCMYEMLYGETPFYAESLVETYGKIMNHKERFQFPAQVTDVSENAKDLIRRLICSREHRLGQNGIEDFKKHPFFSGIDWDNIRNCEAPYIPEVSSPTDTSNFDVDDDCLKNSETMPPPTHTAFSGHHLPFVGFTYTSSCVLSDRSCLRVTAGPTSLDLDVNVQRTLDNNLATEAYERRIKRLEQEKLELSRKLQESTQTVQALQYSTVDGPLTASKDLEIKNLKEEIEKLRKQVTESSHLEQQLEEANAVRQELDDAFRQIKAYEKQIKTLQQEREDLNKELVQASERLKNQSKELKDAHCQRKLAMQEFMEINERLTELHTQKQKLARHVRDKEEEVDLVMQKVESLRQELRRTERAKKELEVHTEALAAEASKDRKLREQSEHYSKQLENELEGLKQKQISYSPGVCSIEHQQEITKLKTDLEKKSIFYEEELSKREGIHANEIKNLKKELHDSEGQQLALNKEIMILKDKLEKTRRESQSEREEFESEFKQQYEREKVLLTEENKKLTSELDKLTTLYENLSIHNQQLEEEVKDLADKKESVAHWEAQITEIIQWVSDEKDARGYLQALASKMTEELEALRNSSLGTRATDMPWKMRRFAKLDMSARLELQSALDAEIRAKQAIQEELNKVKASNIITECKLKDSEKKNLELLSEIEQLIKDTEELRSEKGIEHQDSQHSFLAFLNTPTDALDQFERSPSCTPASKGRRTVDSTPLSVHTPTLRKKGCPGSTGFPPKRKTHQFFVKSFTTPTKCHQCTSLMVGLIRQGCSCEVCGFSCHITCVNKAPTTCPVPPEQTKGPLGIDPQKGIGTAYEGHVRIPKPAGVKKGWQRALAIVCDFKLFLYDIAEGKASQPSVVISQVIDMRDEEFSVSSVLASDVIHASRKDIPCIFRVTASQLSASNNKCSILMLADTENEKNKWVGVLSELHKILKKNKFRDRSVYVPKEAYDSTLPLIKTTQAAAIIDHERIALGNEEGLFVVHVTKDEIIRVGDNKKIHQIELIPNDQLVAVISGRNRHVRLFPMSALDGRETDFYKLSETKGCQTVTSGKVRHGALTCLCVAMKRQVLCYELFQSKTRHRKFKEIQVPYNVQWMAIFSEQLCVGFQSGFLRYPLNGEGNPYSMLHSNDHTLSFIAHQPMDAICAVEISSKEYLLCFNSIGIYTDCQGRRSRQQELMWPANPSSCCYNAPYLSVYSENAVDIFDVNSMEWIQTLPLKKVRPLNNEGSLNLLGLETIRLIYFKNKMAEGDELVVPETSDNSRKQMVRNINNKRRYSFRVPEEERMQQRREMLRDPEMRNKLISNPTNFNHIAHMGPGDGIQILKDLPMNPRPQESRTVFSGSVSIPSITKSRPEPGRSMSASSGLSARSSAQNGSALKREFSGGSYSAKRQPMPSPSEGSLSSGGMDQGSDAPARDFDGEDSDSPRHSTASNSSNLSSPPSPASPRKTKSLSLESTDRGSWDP
Sequence of Ribosomal protein S6 kinase beta-1 (Homo sapiens) (P23443 whole entry, looked up): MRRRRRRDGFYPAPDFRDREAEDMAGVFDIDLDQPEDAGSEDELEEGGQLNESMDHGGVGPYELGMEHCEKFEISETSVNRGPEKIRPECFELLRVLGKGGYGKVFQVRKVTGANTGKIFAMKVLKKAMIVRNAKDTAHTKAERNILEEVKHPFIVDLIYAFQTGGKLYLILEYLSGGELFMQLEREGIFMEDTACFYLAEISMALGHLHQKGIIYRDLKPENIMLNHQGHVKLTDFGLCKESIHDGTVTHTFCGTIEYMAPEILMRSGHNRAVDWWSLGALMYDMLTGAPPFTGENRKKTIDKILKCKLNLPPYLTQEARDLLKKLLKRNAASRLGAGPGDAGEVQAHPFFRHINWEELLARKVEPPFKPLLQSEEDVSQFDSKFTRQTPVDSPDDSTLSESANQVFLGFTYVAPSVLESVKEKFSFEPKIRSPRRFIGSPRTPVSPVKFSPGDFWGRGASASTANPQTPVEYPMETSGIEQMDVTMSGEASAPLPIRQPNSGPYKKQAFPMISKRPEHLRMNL
Sequence of RAC-gamma serine/threonine-protein kinase (Homo sapiens) (Q9Y243 whole entry): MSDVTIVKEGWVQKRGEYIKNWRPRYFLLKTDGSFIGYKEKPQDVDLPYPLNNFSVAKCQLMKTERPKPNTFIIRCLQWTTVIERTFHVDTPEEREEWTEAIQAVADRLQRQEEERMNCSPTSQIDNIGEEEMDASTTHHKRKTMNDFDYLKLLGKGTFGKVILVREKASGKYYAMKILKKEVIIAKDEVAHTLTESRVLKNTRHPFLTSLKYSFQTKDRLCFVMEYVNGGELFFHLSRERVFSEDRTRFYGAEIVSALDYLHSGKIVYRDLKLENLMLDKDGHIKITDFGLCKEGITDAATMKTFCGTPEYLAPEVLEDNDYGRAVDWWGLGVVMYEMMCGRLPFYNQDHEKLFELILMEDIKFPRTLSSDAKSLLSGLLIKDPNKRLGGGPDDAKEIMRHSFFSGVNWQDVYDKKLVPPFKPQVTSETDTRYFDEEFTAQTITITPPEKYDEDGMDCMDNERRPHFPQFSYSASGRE
Sequence of RAC-beta serine/threonine-protein kinase (Homo sapiens) (P31751 whole entry): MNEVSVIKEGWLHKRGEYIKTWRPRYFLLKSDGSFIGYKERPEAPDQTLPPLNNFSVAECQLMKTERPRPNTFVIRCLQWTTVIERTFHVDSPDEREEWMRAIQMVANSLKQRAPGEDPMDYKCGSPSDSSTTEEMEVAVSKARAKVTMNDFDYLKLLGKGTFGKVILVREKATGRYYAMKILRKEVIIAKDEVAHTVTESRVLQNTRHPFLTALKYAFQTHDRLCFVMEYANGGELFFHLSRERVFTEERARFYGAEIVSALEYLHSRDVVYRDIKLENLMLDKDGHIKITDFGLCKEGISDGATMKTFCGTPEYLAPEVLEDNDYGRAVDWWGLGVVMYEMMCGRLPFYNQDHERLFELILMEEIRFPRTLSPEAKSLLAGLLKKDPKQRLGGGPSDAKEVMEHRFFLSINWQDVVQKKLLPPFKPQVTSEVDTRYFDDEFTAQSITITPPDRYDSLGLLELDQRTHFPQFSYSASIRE
Sequence of Ribosomal protein S6 kinase alpha-5 (Homo sapiens) (O75582 whole entry, looked up): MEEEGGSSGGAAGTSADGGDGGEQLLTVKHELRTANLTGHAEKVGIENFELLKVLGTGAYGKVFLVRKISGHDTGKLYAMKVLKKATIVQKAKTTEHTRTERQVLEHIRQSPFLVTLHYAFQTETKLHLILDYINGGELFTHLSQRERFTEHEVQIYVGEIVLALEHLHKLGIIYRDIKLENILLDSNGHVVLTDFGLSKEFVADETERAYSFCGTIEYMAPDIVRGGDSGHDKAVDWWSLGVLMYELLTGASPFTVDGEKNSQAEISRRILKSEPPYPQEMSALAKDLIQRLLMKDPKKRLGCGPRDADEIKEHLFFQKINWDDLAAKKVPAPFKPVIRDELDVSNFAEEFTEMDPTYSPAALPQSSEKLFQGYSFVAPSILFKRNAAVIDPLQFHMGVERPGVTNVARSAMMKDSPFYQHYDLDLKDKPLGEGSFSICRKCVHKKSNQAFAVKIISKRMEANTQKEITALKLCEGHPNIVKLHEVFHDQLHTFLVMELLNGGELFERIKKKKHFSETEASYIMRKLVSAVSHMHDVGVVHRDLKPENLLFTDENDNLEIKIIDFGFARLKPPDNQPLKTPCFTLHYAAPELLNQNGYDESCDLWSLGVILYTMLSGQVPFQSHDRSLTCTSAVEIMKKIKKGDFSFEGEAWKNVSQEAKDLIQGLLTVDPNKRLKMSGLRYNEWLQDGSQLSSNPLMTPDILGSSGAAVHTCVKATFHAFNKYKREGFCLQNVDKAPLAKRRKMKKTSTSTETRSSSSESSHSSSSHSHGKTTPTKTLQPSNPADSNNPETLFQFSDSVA

Structure (SMILES)	inhibition [1]	inhibition [2]	inhibition [3]	inhibition [4]	inhibition [5]	inhibition [6]	inhibition [7]	inhibition [8]	inhibition [9]	inhibition [10]	inhibition [11]	inhibition [12]	inhibition [13]	inhibition [14]	inhibition [15]	inhibition [16]	inhibition [17]	inhibition [18]	inhibition [19]	inhibition [20]
COc1ccccc1-c1cc(/C=C2\C(=O)Nc3ncc(Br)cc32)cc(Br)c1O	0.67%	0.15%	1.96%	2.36%	1.93%	0.61%	5.35%	30.3%	28.7%	57.2%	-0.66%	-2.56%	-0.06%	-0.72%	3.42%	1.75%	1.76%	6.3%	2.51%	2.75%
COc1cccc(-n2ncc3c(N/N=C/c4ccc(C(=O)NCCN(C)C)cc4)ncnc32)c1	0.53%	-4.74%	1.29%	-2.95%	1.33%	-1.17%	-2.74%	-7.47%	1.52%	-8.73%	2.1%	7.78%	2.49%	8.24%	3.26%	8.01%	1.32%	4.69%	4.61%	20.9%
CC1=C(C(=O)Nc2ccc3[nH]nc(C)c3c2)C(c2ccc(C(F)(F)F)cc2)CC(=O)N1 (stereo not given)	1.17%	1.18%	0.84%	1.11%	0.54%	2.53%	3.68%	14.7%	0.8%	-5%	1.9%	17.1%	5.5%	37.4%	6.02%	28.8%	1.31%	11.5%	1.6%	9.4%
Cn1c(-c2nonc2N)nc2cnccc21	0.27%	0.36%	2.48%	1.66%	1.14%	1.35%	3.53%	4%	4.22%	2.15%	1.33%	10.3%	3.02%	14.4%	32.7%	72.4%	7.86%	39.6%	19.8%	66.6%
COc1cc(N2CCN(C(C)C)CC2)ccc1Nc1nc(Nc2cccc(F)c2C(=O)O)c2cc[nH]c2n1	0.12%	0.67%	1.27%	1.08%	0.73%	2.08%	6.59%	10.8%	3.79%	5.95%	-0.32%	1.08%	-1.28%	0.34%	2.89%	3.87%	0.48%	2.67%	1.22%	2.81%
O=C(Nc1n[nH]c2nnc(-c3cccnc3)cc12)C1CC1	-0.73%	-0.67%	-0.56%	0.1%	-0.57%	5.03%	3.53%	0.48%	2.31%	-1.4%	2.61%	-0.69%	0.62%	0.7%	-1.47%	-0.64%	-0.31%	0.76%	-0.26%	0.25%
CS(=O)(=O)CCNCc1ccoc1-c1ccc2ncnc(Nc3ccc(OCc4ccccc4)cc3)c2c1	-0.19%	0.18%	-0.24%	0.41%	-0.09%	2.03%	0.69%	1.77%	4.11%	-0.84%	-1.71%	-3.38%	-0.65%	-2.47%	-0.3%	-2.16%	0.88%	-1.22%	-1.12%	-1.32%
COc1cc(N2CCN(C(C)C)CC2)ccc1Nc1nc(Nc2cccc3ncccc23)c2cc[nH]c2n1	-0.64%	-0.94%	-0.9%	-0.32%	0.92%	0.55%	-0.14%	-0.02%	-2.45%	0.29%	-0.06%	4.44%	0.85%	4.14%	0.1%	1.16%	1.01%	2.7%	0.36%	2.23%
CN(C)CCNC(=O)Nc1ccc(N(C)c2ccnc(Nc3ccc(CS(C)(=O)=O)cc3)n2)cc1	1.23%	0.77%	1.42%	0.96%	1.47%	1.13%	2.73%	-0.52%	3.11%	-0.51%	-0.24%	-0.69%	1.09%	2.25%	3.26%	3.31%	3.22%	4.32%	1.72%	1.94%
O=C(O[C@H]1CN[C@H](C#Cc2cc3ncnc(Nc4ccc(OCc5cccc(F)c5)c(Cl)c4)c3s2)C1)N1CCOCC1	0.61%	0.67%	2.23%	2.72%	1.68%	1.6%	9.5%	13.6%	5.62%	16%	-0.44%	0.92%	0.34%	0.26%	-0.86%	0.41%	2.64%	4.39%	1.72%	2.85%
c1ccc(-c2n[nH]cc2-c2ccnc(-c3ccc(OCCn4ccnc4)cc3)c2)nc1	-1.55%	0.14%	-0.98%	0.73%	-0.34%	1.01%	1.73%	4.13%	-0.12%	4.02%	-0.22%	-0.54%	1.02%	2.11%	-4.46%	-0.29%	0.76%	3.98%	0.32%	0.33%
COc1ccc(-c2nn3ncccc3c2-c2ccnc(Nc3ccc(F)c(F)c3)n2)cc1	0.52%	2.13%	1.56%	1.42%	1.4%	2.01%	7.85%	10.1%	6.45%	7.95%	0.67%	4.1%	-0.01%	-0.11%	3.92%	6.45%	3.37%	4.5%	1.91%	2.58%
CS(=O)(=O)CCNCc1ccc(-c2ccc3ncnc(Nc4ccc(OCc5cccc(C(F)(F)F)c5)cc4)c3c2)o1	0.68%	0.01%	0.73%	1.64%	0.95%	2.79%	6.2%	3.84%	8.32%	0.47%	1.26%	5.01%	0.69%	2%	4.18%	3.88%	1.66%	2.03%	1.39%	3.25%
NS(=O)(=O)c1ccc(N/N=C2\C(=O)Nc3cccc(CCc4ccncc4)c32)cc1	0.52%	0.04%	-0.35%	0.27%	0.45%	1.65%	0.11%	1.61%	7.3%	5.05%	-0.78%	-0.69%	0.54%	0.31%	-0.75%	-0.48%	0.37%	2.61%	0.08%	-0.48%
CCN1CCC(C(=O)Nc2n[nH]c3nnc(-c4cccc(F)c4F)cc23)CC1	-0.41%	-1.03%	-1.1%	-0.35%	-1.17%	2.44%	-2.23%	1.97%	3.51%	-1.02%	-1.78%	1.74%	0.8%	-0.36%	-1.22%	-2.44%	0.41%	0.26%	-0.22%	-1.27%
OCCCNc1nccc(-c2c(-c3ccc(F)cc3)nn3cc(C(F)(F)F)ccc23)n1	0.44%	0.71%	1.9%	0.18%	0.6%	0%	1.18%	-2.71%	-0.28%	-8.21%	0.26%	-1.54%	0.31%	1.86%	4.64%	4.76%	2.6%	5.75%	3.2%	2.94%
Cc1cc(O)cc(C)c1/C=C/c1cncc(C(=O)OC(C)(C)C)c1	0.38%	0.97%	1.75%	0.98%	1.33%	1.34%	2.27%	2.46%	7.07%	6.87%	0.35%	1.93%	1.45%	2.65%	1.89%	3.7%	1.86%	3.1%	0.44%	0.31%
COc1cc(Nc2ncc(-c3ccccc3)o2)cc(OC)c1	1.36%	1.33%	1.9%	2.08%	0.79%	3.26%	0.04%	-0.63%	19.2%	18.7%	-6.08%	-1.27%	-0.81%	0.65%	2.3%	-0.44%	2.85%	2.84%	2.08%	3.04%
COc1cccc(Nc2nccc(-c3cnn4ncccc34)n2)c1	1.34%	0.43%	1.17%	0.61%	1.46%	-0.03%	4.14%	0.06%	1.07%	-2.16%	0.93%	-0.24%	-1.65%	-1.51%	1.02%	4.32%	1.62%	10.5%	2.02%	3.93%
NS(=O)(=O)c1cccc(N/C=C2\C(=O)Nc3ccccc32)c1	0.57%	0.97%	1.32%	1.98%	1.37%	0.33%	3.98%	11.5%	2.36%	9.13%	0.02%	0.03%	0.57%	2.14%	10.2%	14.8%	2.95%	18.6%	2.13%	8%
COc1cc2c(cc1Nc1nc(Nc3cccc(F)c3C(N)=O)c3cc[nH]c3n1)N(C(=O)CN1CCN(C(C)C)CC1)CC2	0.64%	1.39%	1.31%	3.18%	1.35%	3.89%	7.5%	26.5%	6.57%	18.7%	6.36%	5.12%	0.17%	2.33%	1.4%	3.93%	1.44%	3.9%	2.23%	2.83%
CCOc1ccc2c(-c3ccnc(Nc4cc(OC)cc(C(F)(F)F)c4)n3)cnn2n1	0.02%	0.45%	0.01%	0.53%	0.18%	0.45%	2.38%	0.28%	-0.23%	16.9%	-0.76%	-0.62%	0.09%	0.13%	1.4%	2.37%	1.07%	-0.61%	0.27%	0.73%
CN1CCC(C(=O)Nc2n[nH]c3nc(-c4ccc(O)cc4)c(Br)cc23)CC1	-3.78% and 0.82%	-3.1% and -0.05%	-1.35% and 0.28%	-1.57% and 1.31%	-2.51% and 0.97%	-0.95% and 3.11%	8.47% and 0.32%	20.1% and 5.9%	5.9% and 4.12%	16.7% and -0.01%	2.05% and 4.4%	21.6% and 19.5%	1.99% and 0.84%	12.8% and 12.7%	1.62% and 0.25%	3.91% and 1.49%	2.85% and 1.78%	5.51% and 1.19%	0.96% and -0.21%	2.58% and -0.02%
CC1=C(C(=O)Nc2ccc3[nH]ncc3c2)C(c2ccc(F)cc2)N=C(c2ccc(C(F)(F)F)nc2)N1 (stereo not given)	0.83%	1.06%	1.39%	1.43%	1.44%	1.68%	3.1%	-2.54%	0.19%	-2.93%	-0.15%	0.82%	-0.07%	4.54%	3.51%	19.2%	2.12%	14.9%	1.03%	7.4%
